The list is not random: actives were taken first. Their share in the collection is about 3.4%.
MITF primary: blocks human microphthalmia-associated transcription factor | O75030 | AlphaScreen MITF homodimerization, bead proximity signal | inhibition, % at 2.6 µM | actives 0.91% (n = 650,000) | AID 1259374; in the data active means inhibition above about 50%
Target sequence (O75030 whole entry, looked up): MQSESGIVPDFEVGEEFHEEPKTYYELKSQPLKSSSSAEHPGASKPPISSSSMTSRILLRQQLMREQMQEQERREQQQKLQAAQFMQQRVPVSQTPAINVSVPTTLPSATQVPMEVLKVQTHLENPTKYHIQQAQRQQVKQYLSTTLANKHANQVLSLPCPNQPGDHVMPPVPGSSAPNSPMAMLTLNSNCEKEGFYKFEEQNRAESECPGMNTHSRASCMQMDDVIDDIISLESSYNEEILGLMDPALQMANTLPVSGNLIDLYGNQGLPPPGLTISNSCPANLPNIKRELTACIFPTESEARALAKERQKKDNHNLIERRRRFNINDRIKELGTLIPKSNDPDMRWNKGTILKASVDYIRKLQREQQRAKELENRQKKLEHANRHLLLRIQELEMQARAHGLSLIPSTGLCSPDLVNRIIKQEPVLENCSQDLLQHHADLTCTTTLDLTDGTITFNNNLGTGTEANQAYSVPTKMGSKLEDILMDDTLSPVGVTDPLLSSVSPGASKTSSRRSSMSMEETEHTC
TEAD-YAP inh: TEAD-YAP interaction inhibition; HEK-TIYL cells, TEAD-Gal4/YAP UAS-luciferase luminescence; inhibition, % at 9.12 µM; actives 1.4% (n = 640,000); AID 1259422; in the data active means inhibition above about 32%
FBW7 act: activators of human E3 ligase FBW7. normalized activity (activation), % at 26.1 µM. actives 0.13% (n = 650,000). AID 1259310. AlphaScreen FBW7–phospho-cyclin E peptide binding, activator screen; in the data active means normalized activity above about 1.9%;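 further: purified mutant Fbw7 with reduced substrate affinity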
GPR151 activ: activators of human GPR151; Q8TDV0; actives 1% (n = 650,000); AID 1508602; activation, % at 11.2 µM; PathHunter beta-arrestin GPR151 cells, luminescence; in the data active means activation above about 4.9%
GPR151 conf act: confirmation of human GPR151 activators; shares compounds with GPR151 activ; GPR151 PathHunter beta-arrestin cells, luminescence, 90 min; % of EA-reagent control over plate median; activation, % at 11.2 µM; 6,700 tested, under 10 active; AID 1508609;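 active means mean percent activation across replicates above the confirmation screen cutoff of 4.91%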
GPR119 counter: GPR119 activation, counter-screen for GPR151 activators. activation, % at 11.2 µM. AID 1508611. shares compounds with GPR151 activ. actives 0.3% (n = 6,700). GPR119 PathHunter beta-arrestin cells, luminescence, 90 min; 0 = compound-well median, 100 = enzyme-acceptor control;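 active means mean percent activation in the counterscreen above 29.09%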;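 further: counterscreen on off-target GPR119 to flag nonselective hits from the GPR151 activator screen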
Each line names hits and unclear results; the compound was inactive in the other large screens (follow-up assays come after a bar, where shown); ! = not confirmed by another sample.

COc1ccccc1NC(=O)C1CCN(S(=O)(=O)c2ccc3c(c2)OCC(=O)N3)CC1	none
CC(=O)C(Sc1nc(NC(C)C)nc(N(C)C)n1)C(C)=O	GPR151 activ 5.3 | GPR151 conf act inactive | GPR119 counter inactive
COC(=O)C(C)Oc1ccc(/C=C2\Oc3cc(OC)ccc3C2=O)cc1OC (stereo not given)	GPR151 activ 8.8 | GPR151 conf act inactive | GPR119 counter inactive
CC(C)(O)c1ccccc1CC[C@@H](SCC1(CC(=O)O)CC1)c1cccc(/C=C/c2ccc3ccc(Cl)cc3n2)c1	GPR151 activ 6.7! | GPR151 conf act inactive | GPR119 counter inactive
COc1ccc(-c2nc(C(=O)N3CCN(C)CC3)sc2-c2ccc(OC)cc2)cc1	GPR151 activ 6.7! (no result: TEAD-YAP inh) | GPR151 conf act inactive | GPR119 counter inactive
CCOc1ccc(NC(=O)N2CCC(Cn3cnc4cc(C)c(C)cc43)CC2)cc1	GPR151 activ 5.8 | GPR151 conf act inactive | GPR119 counter inactive
CCOC(=O)C1C(c2cccc(F)c2)NC(=O)N(C)C1(O)C(F)(F)F (stereo not given)	none
NC(=O)c1ccc(NC(=O)C2CCN(S(=O)(=O)c3ccccc3)CC2)cc1	none
O=C(Nc1ccc2[nH]ncc2c1)[C@@H]1CCCN1C(=O)C(O)c1ccc(Cl)cc1 (stereo not given in full)	GPR151 activ 5.2! | GPR151 conf act inactive | GPR119 counter inactive
CC(C)CCC1(C2CCN(C(=O)c3cc4ccccc4oc3=O)CC2)NC(=O)NC1=O (stereo not given)	none
C[C@@H](O)[C@@H]1NC(=O)[C@H]2CN(Cc3ccc4ncccc4c3)CCN2C1=O	none
CCOCCCNC(=O)C(NC(=O)C1CCC(=O)N1)c1ccccc1 (stereo not given)	GPR151 activ 5.6 | GPR151 conf act inactive | GPR119 counter inactive
CC(=O)N1CCN(C(=O)c2ccc3c(c2)OCO3)CC1	GPR151 activ 5.5 | GPR151 conf act inactive | GPR119 counter inactive
Cc1ccc(/C=N/NC(=O)c2cc(-c3ccccc3)n[nH]2)c(O)c1	none
Cc1ccc(OCCN2CCCC2)c([N+](=O)[O-])c1	GPR151 activ 5.3 | GPR151 conf act inactive | GPR119 counter inactive
COc1ccccc1C(=O)Nc1ccnn1C1CCN(Cc2cccc(F)c2)CC1	GPR151 activ 6.6 | GPR151 conf act inactive | GPR119 counter inactive
Cc1nn(-c2ccccc2)c(NC(=O)C(C(F)(F)F)C(F)(F)F)c1-c1ccccc1	none
CCNc1nc(NCCN2CCOCC2)c2ncn(-c3ccccc3)c2n1	none
CN(C)CCNC(=S)NC(=O)C12CCC3CC(CC(C3)C1)C2	none
O=[N+]([O-])c1ccc(Cl)c(C=Nc2ccc3[nH]ncc3c2)c1	none
Cc1c(N2CCN(Cc3cccnc3)C2=O)cccc1C(F)(F)F	none
CCCC(=O)NCc1ccc(OC)cc1	none
Cc1ccc(/C(O)=C/c2nc3cc([N+](=O)[O-])c([N+](=O)[O-])cc3[nH]c2=O)cc1	none
COc1ccc(C(=O)N2CCN(Cc3cccc(F)c3)CC2)cc1	none
CCOC(=O)C1=C(c2ccccc2)N=c2s/c(=C\c3ccco3)c(=O)n2C1c1cccs1 (stereo not given)	none
CN(CC(=O)NC1CCCC1)S(=O)(=O)c1ccccc1	none
O=C(O)c1ccc2c(=O)[nH]c(CSc3nnc(Nc4ccccc4)s3)nc2c1	GPR151 activ 8.4 | GPR151 conf act inactive | GPR119 counter inactive
COc1ccc(C2=N/C(=C/c3cccc(OC)c3OC)C(=O)O2)cc1OC	none
CCOCC(=O)Nc1ccc(-c2cn3nc(OC)ccc3n2)cc1	none
Cc1ccc(NC(=O)CC2SC(N)=NC2=O)cc1 (stereo not given)	none
CCOc1ccc(NC(=O)C2=C(C)NC(=O)NC2c2cccc(Cl)c2)cc1 (stereo not given)	none
Cc1cccc(NC(=O)N2CCC(NC(=O)C3CCCCC3)CC2)c1	GPR151 activ 5.9 | GPR151 conf act inactive | GPR119 counter inactive
COc1cccc(OC)c1OCCCNCC(C)O (stereo not given)	none
CC(C)N(CCNC(=O)c1cccc(-c2ccc3c(ccn3C)c2)n1)C(C)C	FBW7 act 2.2, GPR151 activ 12 | GPR151 conf act inactive | GPR119 counter inactive
O=c1[nH]c(N2CCCCCC2)cc2ccccc12	none
COc1ccc(CCNC(=O)c2cncc(Nc3ncccn3)c2)cc1	GPR151 activ 6.9 | GPR151 conf act inactive | GPR119 counter inactive
CC(C)c1nccn1S(=O)(=O)c1ccc(Br)cc1Br	none
O=C(Cc1ccc(F)cc1)N1CCC(O)(c2ccccn2)CC1	GPR151 activ 11 | GPR151 conf act inactive | GPR119 counter inactive
CCSc1ccccc1C(=O)Nc1ccc(S(=O)(=O)N2CCOCC2)cc1	GPR151 activ 6.5 | GPR151 conf act inactive | GPR119 counter inactive
Cc1nc(N2CCOCC2)c2oc3ccccc3c2n1	GPR151 activ 7.4 | GPR151 conf act inactive | GPR119 counter inactive
COc1cc(Br)cc(/C=N/NC(=O)c2ccccc2Br)c1O	none
CC(C)c1nnc(NC(=O)c2cc(Cl)ccc2Cl)s1	GPR151 activ 5.1 | GPR151 conf act inactive | GPR119 counter inactive
Cn1c(=O)c2c(nc(NCCO)n2Cc2ccc(Br)cc2)n(C)c1=O	GPR151 activ 5.5 | GPR151 conf act inactive | GPR119 counter inactive
O=C(Nc1cc(-c2ccccc2Oc2ccc(F)cc2)ccn1)C1CCOC1 (stereo not given)	none
NC(=O)c1cc(-c2ccc3c(c2)OCO3)no1	GPR151 activ 5.7 | GPR151 conf act inactive | GPR119 counter inactive
COC(=O)[C@@H]1C[C@H](NC(=O)c2ccccc2OC)CN1Cc1ccc(SC)cc1	none
O=C(NC1CC1)C1CCC(=O)N1C1CCCCC1 (stereo not given)	GPR151 activ 8.5 | GPR151 conf act inactive | GPR119 counter inactive
CCOc1cc(/C=N/NC(=O)Cc2n[nH]c(=O)[nH]c2=O)ccc1O	none
COc1cc(C)c2c(c1)O/C(=C\c1ccc(OC)c(OC)c1OC)C2=O	GPR151 activ 7.5 | GPR151 conf act inactive | GPR119 counter inactive
CC(C)(C)c1ccc2oc(-c3ccc(NC(=O)c4cccc([N+](=O)[O-])c4)cc3)nc2c1	none
Cc1cc(C)n2c(SCC(=O)NC(=O)NC(C)(C)C)nnc2n1	GPR151 activ 5.5 | GPR151 conf act inactive | GPR119 counter inactive
Cc1cccc(CS(=O)(=O)CC2Nc3ccc(C(=O)N4CCN(c5cccc(C(F)(F)F)c5)CC4)cc3NC2=O)c1 (stereo not given)	GPR151 activ 5.2 | GPR151 conf act inactive | GPR119 counter inactive
CC(C(=O)OCC(=O)Nc1ccc(SC(F)F)cc1)N1C(=O)c2ccccc2C1=O (stereo not given)	GPR151 activ 5.8 | GPR151 conf act inactive | GPR119 counter inactive

From PubChem BioAssay
